Among the data in PMC7862700, “An all-to-all approach to the identification of sequence-specific readers for epigenetic DNA modifications on cytosine” are binding signal values, retold here.

What all share (assay): DAPPL (digital affinity profiling via proximity ligation, sequencing); 10 mM Tris-HCl pH 7.5, 50 mM NaCl, 1 mM DTT, 4% glycerol, room temperature, 30 min; GST-TFs on glutathione beads, 16-mer random dsDNA library, 0.1% formaldehyde crosslink after washing; high values mean tight binding
The target of one assay is T1, SPIC (Homo sapiens, UniProt Q8N5J4 1-248).
T1 sequence: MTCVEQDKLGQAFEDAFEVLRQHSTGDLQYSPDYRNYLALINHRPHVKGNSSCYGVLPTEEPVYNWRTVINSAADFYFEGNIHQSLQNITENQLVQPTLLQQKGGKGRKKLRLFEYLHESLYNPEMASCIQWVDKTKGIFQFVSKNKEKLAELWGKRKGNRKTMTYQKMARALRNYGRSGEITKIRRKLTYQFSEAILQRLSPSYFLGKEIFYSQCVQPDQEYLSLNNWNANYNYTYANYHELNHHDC
The conditions noted are these: protein: recombinant; tags: N-terminal GST; dsDNA, one strand shown. The method in brief: (§1)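 Human transcription factors were made in yeast as GST fusions, captured on glutathione beads and barcoded with DNA. With a tag-only sample included, the pool was incubated with 200 nmole of a random double-stranded 16-mer DNA library in Tris/NaCl/DTT/glycerol buffer at room temperature for 30 min, then crosslinked with 0.1% formaldehyde after washing, ligated by proximity, amplified and sequenced. For binding signal, each hexamer's read frequency for a factor is divided by its frequency for the tag-only sample.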

The next assay concerns the target T2, ERG (Homo sapiens, UniProt P11308 1-479).
T2 sequence: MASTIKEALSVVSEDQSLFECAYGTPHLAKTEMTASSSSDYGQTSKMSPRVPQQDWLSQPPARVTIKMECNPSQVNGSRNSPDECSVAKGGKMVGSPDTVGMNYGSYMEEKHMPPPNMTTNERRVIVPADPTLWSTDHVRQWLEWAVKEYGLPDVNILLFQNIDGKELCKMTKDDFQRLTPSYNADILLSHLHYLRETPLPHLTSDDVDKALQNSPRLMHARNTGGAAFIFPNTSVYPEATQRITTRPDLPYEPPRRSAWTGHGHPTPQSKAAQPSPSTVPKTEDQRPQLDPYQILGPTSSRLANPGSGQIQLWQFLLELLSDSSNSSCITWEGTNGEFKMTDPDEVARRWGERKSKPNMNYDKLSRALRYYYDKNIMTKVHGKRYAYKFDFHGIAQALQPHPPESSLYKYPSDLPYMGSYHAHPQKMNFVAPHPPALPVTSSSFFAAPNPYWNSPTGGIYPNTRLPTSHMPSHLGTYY
The following applies: protein: recombinant; tags: N-terminal GST; dsDNA, one strand shown. The method in brief: as §1

In another assay the target is SPI1 (Homo sapiens, UniProt P17947 1-270). The following applies: protein: recombinant; tags: N-terminal GST; dsDNA, one strand shown. The method in brief:
as §1

The target in a further assay is T3, ELK3 (Homo sapiens, UniProt P41970 1-407).
T3 sequence: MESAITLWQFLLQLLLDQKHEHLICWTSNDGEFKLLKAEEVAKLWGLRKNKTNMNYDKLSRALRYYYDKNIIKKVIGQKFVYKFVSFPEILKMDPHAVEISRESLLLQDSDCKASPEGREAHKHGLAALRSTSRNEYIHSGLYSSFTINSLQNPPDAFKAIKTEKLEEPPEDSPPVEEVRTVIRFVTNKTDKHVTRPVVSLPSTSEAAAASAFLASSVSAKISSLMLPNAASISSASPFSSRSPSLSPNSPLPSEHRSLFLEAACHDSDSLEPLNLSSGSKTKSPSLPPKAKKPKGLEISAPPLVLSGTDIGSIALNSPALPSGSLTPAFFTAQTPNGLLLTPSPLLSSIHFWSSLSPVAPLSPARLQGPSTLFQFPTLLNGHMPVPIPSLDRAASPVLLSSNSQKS
The conditions noted are these: protein: recombinant; tags: N-terminal GST; dsDNA, one strand shown. The method in brief: as §1

The target of another assay is HSF1 (Homo sapiens, UniProt Q00613 1-529). The following applies: protein: recombinant; tags: N-terminal GST; chain copies: 3; dsDNA, one strand shown. The procedure, abridged:
as §1

A further assay deals with CRX (Homo sapiens, UniProt O43186 1-299). The conditions noted are these: protein: recombinant; tags: N-terminal GST; dsDNA, one strand shown. The procedure, abridged:
as §1

For another assay, the target named is T4, ETV7 (Homo sapiens, UniProt Q9Y603 1-341).
T4 sequence: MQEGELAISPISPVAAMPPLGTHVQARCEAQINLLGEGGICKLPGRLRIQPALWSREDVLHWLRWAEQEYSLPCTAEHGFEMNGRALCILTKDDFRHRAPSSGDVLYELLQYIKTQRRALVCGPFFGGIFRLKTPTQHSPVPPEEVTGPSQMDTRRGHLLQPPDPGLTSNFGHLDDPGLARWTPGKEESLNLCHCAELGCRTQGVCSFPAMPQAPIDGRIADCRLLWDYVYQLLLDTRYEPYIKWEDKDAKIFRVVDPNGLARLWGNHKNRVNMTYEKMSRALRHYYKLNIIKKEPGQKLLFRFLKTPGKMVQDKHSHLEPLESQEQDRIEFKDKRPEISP
The following applies: protein: recombinant; tags: N-terminal GST; dsDNA, one strand shown. The method in brief:
as §1

In the next assay the target is T5, EHF (Homo sapiens, UniProt Q9NZC4 1-300).
T5 sequence: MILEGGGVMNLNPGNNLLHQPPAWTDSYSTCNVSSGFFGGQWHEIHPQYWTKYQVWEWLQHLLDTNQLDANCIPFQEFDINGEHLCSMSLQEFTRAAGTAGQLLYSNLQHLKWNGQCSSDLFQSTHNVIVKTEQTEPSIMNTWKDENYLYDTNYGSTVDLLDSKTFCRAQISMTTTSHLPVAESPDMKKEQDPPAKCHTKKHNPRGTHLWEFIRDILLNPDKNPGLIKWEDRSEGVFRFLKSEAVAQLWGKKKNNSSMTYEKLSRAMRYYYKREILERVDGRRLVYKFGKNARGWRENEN
The conditions noted are these: protein: recombinant; tags: N-terminal GST; dsDNA, one strand shown. The procedure, abridged:
as §1

A further assay has as its target T6, ERF (Homo sapiens, UniProt P50548 1-548).
T6 sequence: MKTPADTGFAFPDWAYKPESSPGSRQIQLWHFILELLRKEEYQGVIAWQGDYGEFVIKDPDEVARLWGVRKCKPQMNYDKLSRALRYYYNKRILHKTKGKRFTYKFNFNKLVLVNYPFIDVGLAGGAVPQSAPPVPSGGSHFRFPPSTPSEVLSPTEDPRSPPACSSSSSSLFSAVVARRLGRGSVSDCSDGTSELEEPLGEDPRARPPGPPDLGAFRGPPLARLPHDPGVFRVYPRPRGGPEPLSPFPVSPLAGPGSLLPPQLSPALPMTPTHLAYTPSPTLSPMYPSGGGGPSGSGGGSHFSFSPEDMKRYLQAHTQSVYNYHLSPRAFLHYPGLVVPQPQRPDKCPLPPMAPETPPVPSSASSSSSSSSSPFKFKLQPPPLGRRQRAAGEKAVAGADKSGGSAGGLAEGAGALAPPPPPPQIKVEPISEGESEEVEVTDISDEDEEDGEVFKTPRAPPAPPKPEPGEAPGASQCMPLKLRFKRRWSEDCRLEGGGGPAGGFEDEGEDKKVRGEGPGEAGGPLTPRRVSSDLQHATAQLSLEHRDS
The following applies: protein: recombinant; tags: N-terminal GST; dsDNA, one strand shown. The procedure, abridged: as §1

A further assay has as its target T7, SPDEF (Homo sapiens, UniProt O95238 1-335).
T7 sequence: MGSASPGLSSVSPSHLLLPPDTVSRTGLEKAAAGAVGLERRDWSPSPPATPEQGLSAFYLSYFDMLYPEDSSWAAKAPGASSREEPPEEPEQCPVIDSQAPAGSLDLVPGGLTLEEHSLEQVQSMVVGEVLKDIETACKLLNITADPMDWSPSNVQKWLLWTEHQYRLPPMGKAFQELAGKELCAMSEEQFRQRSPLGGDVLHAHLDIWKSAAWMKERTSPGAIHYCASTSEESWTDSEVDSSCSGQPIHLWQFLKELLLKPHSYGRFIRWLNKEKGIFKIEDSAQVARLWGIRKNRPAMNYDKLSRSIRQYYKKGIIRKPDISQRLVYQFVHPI
The following applies: protein: recombinant; tags: N-terminal GST; dsDNA, one strand shown. The procedure, abridged: as §1

The target in another assay is T8, ETV3 (Homo sapiens, UniProt P41162-2 1-143).
T8 sequence: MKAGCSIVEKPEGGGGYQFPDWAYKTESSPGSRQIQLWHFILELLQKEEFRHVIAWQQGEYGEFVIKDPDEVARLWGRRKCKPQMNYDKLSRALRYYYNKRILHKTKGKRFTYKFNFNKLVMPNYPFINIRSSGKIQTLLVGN
The conditions noted are these: protein: recombinant; tags: N-terminal GST; dsDNA, one strand shown. The procedure, abridged: as §1

Sequence of CRX (O43186 whole entry): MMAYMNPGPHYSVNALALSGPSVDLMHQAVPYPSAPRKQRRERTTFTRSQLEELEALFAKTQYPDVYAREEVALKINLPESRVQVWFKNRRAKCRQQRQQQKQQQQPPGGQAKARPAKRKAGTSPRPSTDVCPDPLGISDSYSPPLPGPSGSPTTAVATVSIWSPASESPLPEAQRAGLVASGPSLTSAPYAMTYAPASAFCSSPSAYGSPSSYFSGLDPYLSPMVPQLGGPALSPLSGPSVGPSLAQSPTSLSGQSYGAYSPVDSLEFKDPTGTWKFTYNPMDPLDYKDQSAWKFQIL
Sequence of HSF1 (Q00613 whole entry): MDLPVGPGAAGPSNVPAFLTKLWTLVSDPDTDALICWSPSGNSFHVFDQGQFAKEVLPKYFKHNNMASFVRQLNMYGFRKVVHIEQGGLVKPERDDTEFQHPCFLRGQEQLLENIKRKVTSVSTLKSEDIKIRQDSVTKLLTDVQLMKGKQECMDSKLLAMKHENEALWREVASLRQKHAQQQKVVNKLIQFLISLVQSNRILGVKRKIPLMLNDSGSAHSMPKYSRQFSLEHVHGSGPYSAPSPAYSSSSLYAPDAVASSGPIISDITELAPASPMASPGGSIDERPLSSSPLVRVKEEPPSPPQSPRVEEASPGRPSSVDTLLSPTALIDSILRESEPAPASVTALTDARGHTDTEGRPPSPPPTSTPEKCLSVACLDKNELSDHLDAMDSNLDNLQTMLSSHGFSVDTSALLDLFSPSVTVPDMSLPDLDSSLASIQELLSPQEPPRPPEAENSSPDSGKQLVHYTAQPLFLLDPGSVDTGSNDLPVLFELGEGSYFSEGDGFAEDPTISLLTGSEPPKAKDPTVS

GGGCAT: the binding signal with SPIC is 1 fold enrichment (6-mer frequency, TF over GST control).
As for GTGCTG, the binding signal with SPIC is 1.05 fold enrichment (6-mer frequency, TF over GST control).
For the sequence GTGGAT, the binding signal is 1 fold enrichment (6-mer frequency, TF over GST control) in the assay with ERG; 1.06 fold enrichment (6-mer frequency, TF over GST control) with SPI1; 1.04 fold enrichment (6-mer frequency, TF over GST control) in the assay with ELK3; 1.01 fold enrichment (6-mer frequency, TF over GST control) with HSF1; 1.25 fold enrichment (6-mer frequency, TF over GST control) with CRX.
In the case of CGAGAA, the binding signal was 3.31 fold enrichment (6-mer frequency, TF over GST control) with HSF1; 1.27 fold enrichment (6-mer frequency, TF over GST control) with CRX; 1.01 fold enrichment (6-mer frequency, TF over GST control) with ETV7.
With TTAGTC, the binding signal in the assay with HSF1 is 1.17 fold enrichment (6-mer frequency, TF over GST control); with CRX, 1.57 fold enrichment (6-mer frequency, TF over GST control).
Regarding GAGATT, the binding signal with HSF1 is 1.25 fold enrichment (6-mer frequency, TF over GST control); with CRX it was 1.57 fold enrichment (6-mer frequency, TF over GST control).
Take AGAGAT: the binding signal in the assay with HSF1 was 1.16 fold enrichment (6-mer frequency, TF over GST control); with CRX, 1.38 fold enrichment (6-mer frequency, TF over GST control).
Take GCGAAG: the binding signal with EHF is 1 fold enrichment (6-mer frequency, TF over GST control); with HSF1, 1.15 fold enrichment (6-mer frequency, TF over GST control).
Take GATAAG: the binding signal in the assay with ELK3 is 1.02 fold enrichment (6-mer frequency, TF over GST control); in the assay with HSF1 it was 1.29 fold enrichment (6-mer frequency, TF over GST control); with CRX it was 1.77 fold enrichment (6-mer frequency, TF over GST control).
With GGAATA, the binding signal in the assay with HSF1 is 1.44 fold enrichment (6-mer frequency, TF over GST control); in the assay with CRX, 1.02 fold enrichment (6-mer frequency, TF over GST control); with ERF, 1.02 fold enrichment (6-mer frequency, TF over GST control).
As to AGGATC, the binding signal was 1.08 fold enrichment (6-mer frequency, TF over GST control) in the assay with HSF1; 1.2 fold enrichment (6-mer frequency, TF over GST control) with CRX; 1.2 fold enrichment (6-mer frequency, TF over GST control) in the assay with SPDEF.
On to TCCAGA, for which the binding signal is 3.36 fold enrichment (6-mer frequency, TF over GST control) with HSF1 and 1.5 fold enrichment (6-mer frequency, TF over GST control) with CRX.
For the sequence AGCAGA, in the assay with SPIC, the binding signal was 1.04 fold enrichment (6-mer frequency, TF over GST control).
Take CAGAAC: the binding signal in the assay with HSF1 is 1.62 fold enrichment (6-mer frequency, TF over GST control); with ETV7, 1.03 fold enrichment (6-mer frequency, TF over GST control).
For the sequence GACTAA, the binding signal is 1.13 fold enrichment (6-mer frequency, TF over GST control) with HSF1 and 1.44 fold enrichment (6-mer frequency, TF over GST control) in the assay with CRX.
Consider GGATTA, for which the binding signal is 3.05 fold enrichment (6-mer frequency, TF over GST control) in the assay with HSF1; 5.42 fold enrichment (6-mer frequency, TF over GST control) with CRX; 1.02 fold enrichment (6-mer frequency, TF over GST control) in the assay with SPDEF.
Regarding TTCGGG, the binding signal with HSF1 was 1.58 fold enrichment (6-mer frequency, TF over GST control); with CRX, 1 fold enrichment (6-mer frequency, TF over GST control); with ETV3, 1.03 fold enrichment (6-mer frequency, TF over GST control).
